In PubChem BioAssay (NCATS) one finds Potency and activity change, negative = cytotoxicity data, which are given here for 23 molecules.

“And” between values parts separate entries of the source, which are not always exact repeats. Equal entries are not always repeated. Inconclusive results are not listed. A structure can be active in one record and inactive in another. The source made the active and inactive calls. The call rests on the fitted dose curve; in most records, active means well fitted curve in the direction sought with a large enough effect; inconclusive means small, poorly fitted or top-dose-only effect, or another doubt; inactive means no such curve, though single readings can be large; an effect the other way counts as inactive or inconclusive.

Assay [1] can be described thus: P-glycoprotein substrates identified in KB-8-5-11 adenocarcinoma cell line, qHTS therapeutic library screen (AID 1346987). Further: nearly all actives have a fitted effect of over 65% in size. On activity change, negative = cytotoxicity: series mostly up to about 44 µM; on the % scale 0 is the no-effect control and ±100 the full control effect. The essentials: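 P-gp-mediated resistance screen: KB-8-5-11 cells treated 72 h with compounds in dose-response. CellTiter-Glo viability.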
(Quantitative high-throughput screening tests each substance at several concentrations.)

Assay [2] is described as follows: NS1 protein of Zika virus - qHTS assay to identify small molecule inhibitors in human HEK 293 cells (AID 1347053). Further: nearly all actives have a fitted effect of over 55% in size. The method in brief:
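Inhibition of NS1 expression was scored in HEK 293 cells given compound 1 h ahead of MR766 virus (MOI = 0.5). Following 24 h at 37 C, two anti-NS1 antibodies generated a TR-FRET signal, scaled between uninfected and infected controls.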

Assay [3] in a line: qHTS of pediatric cancer cell lines to identify multiple opportunities for drug repurposing: Primary screen for TC32 cells (AID 1347089). Further: nearly all actives have a fitted effect of over 60% in size. The essentials: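 A viability screen of TC32 cells was run over 48 h, with primary MIPE doses spanning 0.78 nM–46 µM and NPC doses 0.59 nM–46 µM. ATP luminescence (CellTiter-Glo) served as the read-out.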
The nature of assay [4]: qHTS of pediatric cancer cell lines to identify multiple opportunities for drug repurposing: Primary screen for SJ-GBM2 cells (AID 1347091). The essentials: (§1)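 Eight- or eleven-point concentration series, 48 h treatment at 37 degrees C in growth media; readout CellTiter-Glo luminescence. Potency and efficacy were taken from the concentration-response curves.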
Assay [5] in a line: qHTS of pediatric cancer cell lines to identify multiple opportunities for drug repurposing: Primary screen for NB-EBc1 cells (AID 1347095). The method in brief:
(§2)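 Viability was measured as metabolically active cells after 48 hours of treatment, read by CellTiter-Glo luminescence. Compounds were tested at multiple final concentrations, giving concentration-response curves.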

A short description of assay [6]: qHTS of pediatric cancer cell lines to identify multiple opportunities for drug repurposing: Primary screen for DAOY cells (AID 1347090). Further: nearly all actives have a fitted effect of over 55% in size. The method in brief:
as §1

Assay [7] in a line: qHTS of pediatric cancer cell lines to identify multiple opportunities for drug repurposing: Primary screen for A673 cells (AID 1347092). Further: nearly all actives have a fitted effect of over 45% in size. The method in brief: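 Titration-based qHTS on A673 cells: MIPE compounds spanned 11 points (0.78 nM to 46 µM final), NPC compounds 8 points (0.59 nM to 46 µM final). Viability after 48 h was measured by ATP luminescence.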
Assay [8] is described as follows: qHTS of pediatric cancer cell lines to identify multiple opportunities for drug repurposing: Primary screen for SK-N-MC cells (AID 1347093). The method in brief:
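Metabolically active cells were quantified by ATP-dependent luminescence (CellTiter-Glo, 15 min at room temperature) following 48 h treatment. Cells had been plated at 500-1,000 per well and settled for 5 h beforehand.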

A short description of assay [9]: qHTS of pediatric cancer cell lines to identify multiple opportunities for drug repurposing: Primary screen for BT-37 cells (AID 1347094). The essentials: as §2
Potency means the concentration at half of the fitted maximal effect.

On to `C[C@@H]1CN(CC(=O)Nc2ccc3c(c2)Cc2cccc(-c4cc(=O)cc(N5CCOCC5)o4)c2S3)C[C@H](C)O1`, for which the Potency entry in assay [1] and in assay [3] was “inactive” in each case. In addition, the values for the Potency in [2], in assay [4] and in [5] were 18.7 µM (active), 14.8 µM (active) and 18.7 µM (active), respectively.

Regarding `CNC(=O)c1ccccc1Nc1nc(Nc2ccc(N3CCOCC3)cc2OC)ncc1Cl`, the Potency was 1.87 µM (active) and 1.64 µM (active) in assay [1]; 3.3 µM (active) in [3]; 14.8 µM (active) in assay [6]; 2.35 µM (active) in assay [4]; 1.87 µM (active) in assay [7]; 0.209 µM (active) in assay [8]. Besides, the Potency in assay [9] is 7.69 µM (active); in assay [5], 0.662 µM (active).

Regarding `NCC(=O)Nc1ccc(-n2nc(C(F)(F)F)cc2-c2ccc3c(ccc4ccccc43)c2)cc1`, the Potency in assay [1] is 14.8 µM (active) and 10.3 µM (active); in assay [2], 0.0526 µM (active); in assay [6], 23.5 µM (active); in assay [7] it was 23.5 µM (active); in assay [8], 0.0372 µM (active); in assay [9] it was 24.3 µM (active). In assay [5], the Potency is 0.833 µM (active).

As to `Cc1cc(Nc2ncnc3ccc(-c4ccc(CNCCS(C)(=O)=O)o4)cc23)ccc1Oc1ccn2ncnc2c1`, the Potency result in assay [1] and in [2] was “inactive” in each case. Also, the Potency is 9.35 µM (active) in assay [6]; 5.26 µM (active) in assay [4]; 0.235 µM (active) in assay [7]; 4.18 µM (active) in assay [8]; 6.11 µM (active) in assay [9]; 4.18 µM (active) in [5].

For the molecule `CCN1CCN(Cc2ccc(-c3cc4c(N[C@H](C)c5ccccc5)ncnc4[nH]3)cc2)CC1`, the Potency result in assay [1] is “inactive”. Further, the Potency was 0.117 µM (active) in [3]; 0.001 µM (active) in assay [6]; 0.332 µM (active) in assay [4]; 0.001 µM (active) in assay [7]; 0.153 µM (active) in [9]; 0.0469 µM (active) in [5].

As to `COc1cc(C)c(Sc2cnc(NC(=O)c3ccc(CNC(C)C(C)C)cc3)s2)cc1C(=O)N1CCN(C(C)=O)CC1` (centres undefined), the Potency entry in assay [1] was “inactive”. Besides, the Potency is 7.39 µM (active) in assay [3]; 14.8 µM (active) in assay [6]; 18.7 µM (active) in assay [4]; 9.35 µM (active) in assay [7]; 18.7 µM (active) in assay [5].

On to `Cn1c2ccccc2c2c3c(c4c5ccccc5n(CCC#N)c4c21)CNC3=O`, for which the Potency was 5.8 µM (active) in assay [1]; 5.9 µM (active) in [6]; 0.59 µM (active) in assay [4]; 0.935 µM (active) in assay [7]; 7.69 µM (active) in assay [9]; 0.418 µM (active) in [5].

With `CC(=O)c1c(C)c2cnc(Nc3ccc(N4CCNCC4)cn3)nc2n(C2CCCC2)c1=O`, the activity change, negative = cytotoxicity in assay [1] is 6.87% [at 5.11 µM] (inactive). In addition, the Potency in [8] and in assay [5] was 20.9 µM (active) throughout.

On to `OCCCNc1cc(-c2ccnc(Nc3cccc(Cl)c3)n2)ccn1`, for which the Potency was 83.3 nM (active) and 146 nM (active) in assay [1]; 0.418 µM (active) in assay [2]; 0.37 µM (active) in [3]; 0.187 µM (active) in assay [6]; 0.105 µM (active) in [8]; 0.243 µM (active) in assay [9]. For the same molecule, the Potency in assay [5] is 0.0935 µM (active).

In the case of `O=C(CCCCCCC(=O)Nc1ccc([C@H]2O[C@@H](CSc3nc(-c4ccccc4)c(-c4ccccc4)o3)C[C@@H](c3ccc(CO)cc3)O2)cc1)NO`, the Potency in [1] was 11.8 µM (active) and inactive; in [6], 11.8 µM (active); in assay [4], 14.8 µM (active); in [7], 4.69 µM (active); in assay [8] it was 8.33 µM (active); in [9], 15.3 µM (active). Further, in [5], the Potency was 8.33 µM (active). Also, the Potency entry in [2] is “inactive”.

For `Cc1cc(Nc2cc(CN3CCOCC3)c3nc(C)c(Cc4ccc(Cl)cc4F)n3n2)n[nH]1`, the Potency in assay [1] was 13.2 µM (active) and 16.4 µM (active); in [6] it was 23.5 µM (active); in [4], 23.5 µM (active); in assay [5] it was 4.18 µM (active).

Consider `COC(=O)Nc1nc2ccc(C(=O)c3ccc(F)cc3)cc2[nH]1`, for which the Potency in assay [1] was 418 nM (active) and 1.03 µM (active); in assay [6], 0.743 µM (active); in assay [4], 0.526 µM (active); in [7], 0.59 µM (active); in assay [8], 0.372 µM (active); in assay [5], 0.264 µM (active). Further, the Potency result in assay [3] is “inactive”.

Consider `C[C@]12CC[C@H](O)CC1=CCC1C2CC[C@]2(C)C(n3cnc4ccccc43)=CCC12` (some centres undefined), for which the Potency entry in assay [1], in assay [2] and in assay [3] was “inactive” throughout. In addition, the values for the Potency in assay [4] and in assay [7] were 23.5 µM (active) and 14.8 µM (active), respectively.

Take `Cc1cn2c(-c3cn[nH]c3)cnc2c(Nc2ccc(C(=O)N3CCNCC3)cc2F)n1`: the Potency result in assay [1] and in [2] was “inactive” throughout. Moreover, the Potency in assay [6] was 18.7 µM (active); in assay [7] it was 14.8 µM (active); in [8], 1.66 µM (active); in assay [9], 17.2 µM (active).

`Cc1cc(Nc2nc(N[C@@H](C)c3ccc(F)cc3)c(C#N)cc2F)n[nH]1`: the Potency in assay [1] was 935 nM (active) and 580 nM (active); in [3], 2.62 µM (active); in [7], 1.18 µM (active); in assay [5] it was 0.662 µM (active). Further, the Potency entry in assay [2] was “inactive”.

`Cc1c(CN2CCN(S(C)(=O)=O)CC2)sc2c(N3CCOCC3)nc(-c3cnc(N)nc3)nc12`: the Potency was 41.8 nM (active) and 291 nM (active) in [1]; 0.294 µM (active) in [3]; 0.118 µM (active) in assay [6]; 0.0469 µM (active) in [4]; 0.187 µM (active) in [7]; 0.0047 µM (active) in [8]. Also, the Potency is 0.193 µM (active) in assay [9] and 0.0332 µM (active) in [5].

As to `Cc1cc(CN2CCN(c3c(Br)cnc4nc(-c5ccc(N6CCN(C)CC6)cc5)[nH]c34)CC2)no1`, the Potency in [1] was 0.92 µM (active); in assay [4], 5.9 µM (active); in assay [7], 23.5 µM (active); in assay [8], 1.18 µM (active); in [5] it was 2.35 µM (active).

With `CC(=O)Nc1sc2c(c1-c1nc3ccccc3s1)CNC2`, the Potency is 16.6 µM (active) and 13 µM (active) in assay [1]; 15.3 µM (active) in assay [9]; 2.35 µM (active) in [5]. Besides, the Potency entry in assay [2] and in assay [3] was “inactive” in each case.

As for `CNC(=O)c1c(F)cccc1Nc1nc(Nc2cc3c(cc2OC)CCN3C(=O)CN(C)C)nc2[nH]ccc12`, the Potency in assay [1] is 16.6 µM (active) and 18.4 µM (active); in assay [3], 5.87 µM (active); in [6] it was 0.118 µM (active); in assay [7] it was 0.0935 µM (active); in assay [8], 0.0148 µM (active); in [5] it was 0.332 µM (active). Moreover, the Potency entry in assay [2] was “inactive”.

Regarding `CCS(=O)(=O)c1cccc(-c2cc(C(=O)NC3CCN(C)CC3)c(C)c3[nH]c4ncc(C)cc4c23)c1`, the Potency in assay [2] is 13.2 µM (active); in assay [3], 0.415 µM (active); in [6], 14.8 µM (active); in [4], 0.526 µM (active); in [7], 0.743 µM (active); in assay [8], 0.187 µM (active). For the same molecule, the Potency is 3.06 µM (active) in [9] and 16.6 µM (active) in [5].

On to `Clc1cccc(-n2nnnc2NCc2ccccc2Oc2ccccn2)c1Cl`, for which the Potency entry in [2], in assay [3], in assay [6], in [4], in assay [8] and in assay [9] was “inactive” each time. Besides, the Potency entry in [5] was “inactive”.

Turning to `C=CC(=O)Nc1cccc(Oc2nc(Nc3ccc(N4CCN(C)CC4)cc3)ncc2Cl)c1`, the Potency in assay [2] was 13.2 µM (active); in assay [3], 7.39 µM (active); in assay [6] it was 0.935 µM (active); in assay [4] it was 1.87 µM (active); in assay [7] it was 0.935 µM (active); in [8], 0.469 µM (active). In addition, the Potency in assay [5] was 2.35 µM (active).

Consider `C[C@@H]1COC(Nc2ccc3ncnc(Nc4ccc(OCc5nccs5)c(Cl)c4)c3c2)=N1`, for which, in [3], the Potency entry was “inactive”. Moreover, the Potency was 0.935 µM (active) in assay [6], 23.5 µM (active) in assay [4], 2.35 µM (active) in assay [8] and 2.64 µM (active) in [5].
